# Source: PubChem BioAssay
# A selection: hits, their analogues and other compounds. The true share with any hit is near 0.86%.
# APE1 inh – qHTS Assay for Inhibitors of the Human Apurinic/apyrimidinic Endonuclease 1 (APE1); hit rate 0.35% among 350,000; recombinant APE1, TAMRA/BHQ-2 abasic DNA cleavage fluorescence; AID 2517, 2012; Potency, µM (top dose mostly 65.8 µM), without a hit: top-dose activity change, negative = inhibition, actives largely listed as inhibitors; DNA repair nuclease/redox regulator APEX1 (Homo sapiens), P27695;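 further: plate controls were vehicle for no effect and reference inhibitor for full effect; nearly all actives have a fitted effect of over 55% in size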
#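 Compound pre-exposure to 0.75 nM APE1, 15 min at ambient temperature. Reaction initiated with 50 nM TAMRA/BHQ-2 THF substrate, read immediately in kinetic mode, 525 nm excitation, 598 nm emission.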
# BLM helicase inh – qHTS Assay for Inhibitors of Bloom's syndrome helicase (BLM). hit rate 0.2% among 350,000. Potency, µM (top dose mostly 56.1 µM), without a hit: at the top dose activity change, negative = inhibition, most hits filed as inhibitors. recombinant BLM DNA unwinding, fluorescence dequenching;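 further: plate controls were vehicle for no effect and no enzyme for full effect; nearly all actives have a fitted effect of over 35% in size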
# FEN1 inhibitor – qHTS Assay for the Inhibitors of Human Flap endonuclease 1 (FEN1); hit rate 0.35% among 390,000; P39748; Recombinant FEN1 flap cleavage, fluorescence, 15 min; Potency, µM (highest dose often 114 µM), without a hit: at the top dose activity change, negative = inhibition, usual class: inhibitors; further: nearly all actives have a fitted effect of over 65% in size
#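 With each library titrated from low to high concentration, compounds met 10 nM FEN1 for 15 min at room temperature before 50 nM substrate was added; readings at 0 and 15 min fed four-parameter Hill curve fits.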
# Tb PGK inh – qHTS Assay to Find Inhibitors of Phosphoglycerate Kinase; hit rate 0.043% among 380,000; Phosphoglycerate kinase, glycosomal (Trypanosoma brucei brucei), P07378; PGK/GAPDH coupled, Kinase-Glo luminescence, 60 min; Potency, µM (series often up to 57.5 µM), for the others: top-dose activity change, negative = inhibition, actives largely listed as inhibitors; further: nearly all actives have a fitted effect of over 60% in size
#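 Recombinant glycosomal PGK reaction used 1,3-bisphosphoglycerate generated in-well by GAPDH (100nM final) in 100mM TEA pH 7.6, 5mM MgCl2, 0.01% Tween-20. After 60 minutes at room temperature, ATP was read by Kinase-Glo Plus luminescence end-point.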
# GLS inhibitor – qHTS for Inhibitors of Glutaminase (GLS) | GLS enzymatic activity, qHTS titration | Potency, µM (top dose mostly 45.5 µM), without a hit: top-dose activity change, negative = inhibition, hits mostly inhibitors | hit rate 0.21% among 410,000
#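 Read-out is an Amplex red fluorescence increase coupled through glutamate oxidase and HRP, measured before and after 30 min room-temperature incubation. hKGA is in 45 mM KH2PO4 (pH 8.2) with 0.02% Tween-20; glutamine added as 1mM solution.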
# RECQ1 helicase – qHTS Assay for Inhibitors of RecQ-Like Dna Helicase 1 (RECQ1); ATP-dependent DNA helicase Q1 (Homo sapiens), P46063; RECQ1 DNA unwinding, red fluorescence kinetic read; Potency, µM (doses to about 57.3 µM), inactives show at the top dose activity, negative = inhibition, most hits filed as inhibitors; hit rate 0.54% among 240,000;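 further: plate controls were vehicle for no effect and no enzyme for full effect; nearly all actives have a fitted effect of over 30% in size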
# Target sequence (P46063 whole entry, looked up): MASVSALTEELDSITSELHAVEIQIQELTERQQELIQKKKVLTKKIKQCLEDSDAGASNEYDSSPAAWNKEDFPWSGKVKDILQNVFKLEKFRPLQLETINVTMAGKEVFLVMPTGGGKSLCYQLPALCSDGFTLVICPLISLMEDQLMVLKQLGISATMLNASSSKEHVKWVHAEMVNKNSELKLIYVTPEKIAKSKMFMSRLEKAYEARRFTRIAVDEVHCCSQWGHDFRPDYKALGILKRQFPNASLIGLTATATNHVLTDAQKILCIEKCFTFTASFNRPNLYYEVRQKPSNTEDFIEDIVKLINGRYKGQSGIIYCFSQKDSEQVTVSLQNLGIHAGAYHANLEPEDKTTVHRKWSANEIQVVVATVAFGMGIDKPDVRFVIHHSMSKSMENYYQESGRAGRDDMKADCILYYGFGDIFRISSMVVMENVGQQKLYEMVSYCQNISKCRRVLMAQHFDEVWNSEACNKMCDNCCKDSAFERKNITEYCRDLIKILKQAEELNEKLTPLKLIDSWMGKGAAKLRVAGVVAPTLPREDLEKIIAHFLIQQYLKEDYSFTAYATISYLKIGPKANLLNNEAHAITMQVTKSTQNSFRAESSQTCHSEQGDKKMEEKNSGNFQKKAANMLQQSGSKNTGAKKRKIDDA
#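 RECQ1T1 50 nM; forked duplex (20 bp + 30-nt ss tails) 200 nM, ATP 2 mM final; pH 8.0, 2 mM MgCl2, 2.5 ug/ml poly(dI-dC); 15 min compound preincubation; discontinuous kinetic read over 2 h at RT.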
# * hit, by the source's call; i = inactive; ? = inconclusive; · = no result given; ! = not active in a repeat; [ ] = dose if it differs, or a comment. The call rests on the fitted dose curve; in most records, active means well fitted curve in the direction sought with a large enough effect; inconclusive means small, poorly fitted or top-dose-only effect, or another doubt; inactive means no such curve, though single readings can be large; an effect the other way counts as inactive or inconclusive. Unless noted, on the % scale 0 is the no-effect control and ±100 the full control effect; potency means the concentration at half of the fitted maximal effect.
SMILES,APE1 inh,BLM helicase inh,FEN1 inhibitor,Tb PGK inh,GLS inhibitor,RECQ1 helicase
CCOC(=O)C1CCN(c2nc(-c3ccc(Br)cc3)cs2)CC1,56%,·,·,·,·,·
CCCCCCCCCCCCCCCCCCN(CCCCCCCCCCCCCCCCCC)c1ccc(/C=C/c2ccc(C=O)cc2)cc1,·,·,-4%,·,·,·
O=C1c2cccc3cccc(c23)C(=O)N1CCCc1n[nH]c(=S)n1-c1ccccc1,1%,-5%,-8%,10%,4µM*,i
O=C(/C=C/c1cccs1)N1CCN(c2ccc(O)cc2)CC1,2%,-4%,-7%,2%,7.1µM*,-24%
Nc1c(/C=C2/C=CC(=O)C(O)=C2)c(=O)nc2sc(CC(=O)N3CCCCC3)nn12,1.9µM*,28µM*,-2%,?,-9%,·
CCc1cc(=O)oc2c3c(c(Cl)cc12)OCN(Cc1cccc(OC)c1)C3,·,-7%,0%,-4%,25%,·
CC1CCN(C(=O)Nc2ccc3nc(-c4ccco4)c(-c4ccco4)nc3c2)CC1,·,·,16µM*,·,·,·
CCOc1ccc(/C=C2/SC(=S)N(CCC(=O)Nc3ccc(C(=O)O)cc3)C2=O)cc1,7.5µM*,-27%,-33%,?,?,·
O=c1c(O[C@@H]2O[C@H](CO)[C@H](O)[C@H](O)[C@H]2O)c(-c2ccc(O)c(O)c2)oc2cc(O)cc(O)c12,?,-1%,·,·,·,-10%
CCn1cc(/C=N/NC(=O)COc2cccc3cccnc23)c2ccccc21,-6%,-4%,-14%,5%,6%,-18%
Cc1cc(C)c(OCC(=O)N(Cc2cccc(F)c2)Cc2ccco2)c(C)c1,·,-8%,?,-1%,1%,·
O=C(COc1ccccc1)NCCc1csc(-c2ccc(Cl)cc2)n1,·,-3%,2%,-5%,-2%,·
CCCCCCCCCCCCCCCC[n+]1ccc(CC(O)c2c(C)[nH]c3ccccc23)c2ccccc21 (stereo unspecified),·,·,50µM*,·,·,·
Cc1ccc(N=Cc2cccc(O)c2O)c(C)c1,-11%,-21%,4.5µM*,·,·,-13%
CCOC(=O)c1cnc2ccc(OC)cc2c1Nc1ccc(N2CCN(C)CC2)cc1,-19%,43%,?,2%,13µM*,·
Cc1nnc(Sc2cc(NCCO)c([N+](=O)[O-])c3nonc23)s1,?,-7%,40µM*,2%,-3%,i
c1ccc2c(c1)sc[n+]2CCC1CCCCC1,·,·,3%,·,·,·
CC(C)CCCCCCNC(=S)Nc1ccc(S(=O)(=O)N2CCOCC2)cc1,?,-4%,?,2%,3%,40µM*
Cc1ccc(C(=O)N2CCN(c3ccc(F)cc3)CC2)cc1NC(=O)c1nsc2ccccc12,·,-6%,8%,-3%,-5%,·
CC1=NOC(=O)/C1=C\c1ccc(-c2ccccc2Br)o1,-7%,-21%,40µM*,-7%,?,-24%
C[C@]12CC[C@@H]3c4ccc(O)cc4CC[C@H]3[C@@H]1CC[C@@H]2O,2%,-7%,-2%,-10%,2%,32µM*!
O=C(NCCCN1CCOCC1)C(=O)N/N=C/c1c2ccccc2cc2ccccc12,0%,-2%,40µM*,-12%,-11%,i
CCN1/C(=C/C=C/C=C/c2sc3ccccc3[n+]2CC)Sc2ccccc21,?,?,32µM*,·,?,?
Cc1cc(O)c2c(c1O)C(=O)[C@]13C(=C2O)C(=O)[C@@H]2[C@@H](O)[C@H]1[C@@H]1[C@H](O)[C@H]3C(=O)C3=C(O)c4c(O)cc(C)c(O)c4C(=O)[C@]312,9.5µM*,·,?,?,6.3µM*,·
COc1cc(/C=N/NC(=S)Nc2cccc(S(=O)(=O)N(C)C)c2)ccc1O,-2%,-5%,-17%,-6%,10µM*,-5%
SMILES,APE1 inh,BLM helicase inh,FEN1 inhibitor,Tb PGK inh,GLS inhibitor,RECQ1 helicase
O=C1NCCN1CCN1CCC(c2cn(-c3ccc(F)cc3)c3ccc(Cl)cc23)CC1,·,·,·,·,13%,·
N#C/C(=C\c1ccccc1C(=O)O)c1nc2ccccc2[nH]1,16%,-8%,-3%,-1%,-4%,·
O=C1c2c(O)cc(O)cc2O[C@@]12c1c(cc(O)c3c1O[C@H](c1ccc(O)cc1)[C@@H](O)C3)O[C@@H]2c1ccc(O)cc1,-2%,-6%,50µM*,-4%,-4%,i
COc1ccc(OC)c(NC(=O)c2noc3c2CCCC3)c1,·,-3%,?,i,0%,·
CCCCCOC(=O)CCN1C(=O)/C(=C2\SC(=S)N(CCC(=O)OCCCCC)C2=O)SC1=S,0%,0%,-2%,-9%,-5%,1.6µM*
CC(C)(C)NS(=O)(=O)c1cccc(-c2nnc(SCC(=O)Nc3ccc(C(=O)O)cc3)n2-c2ccc(F)cc2)c1,51%,·,·,·,·,·
COc1ccc(C(=O)NCCc2sc(-c3ccc(Cl)cc3)nc2C)c(OC)c1,·,-8%,-19%,0%,1%,·
Cc1ccc2nc(CSc3nnc(-c4ccco4)n3-c3ccccc3)cc(=O)n2c1,·,·,2%,i,10%,·
COc1ccc(OC)c(Nc2nc(NCc3ccco3)c3ccccc3n2)c1,-8%,28µM*,?,i,5%,·
C=CC1=C[C@@H](O)C2OC2C12OCCCO2 (stereo partly specified),-4%[12.4 µM],-1%[12.4 µM],·,·,·,i[11.5 µM]
O=C1/C(=C\c2ccc(O)c(O)c2)N=C2CCCCCN12,-4%,-1%,8%,i,2.5µM*,-5%
N#Cc1ccc(/C=N/NC(=S)Nc2ccc(S(=O)(=O)N3CCOCC3)cc2)cc1,-9%,-8%,-3%,i,0%,21%
O=C(NNc1cc(Cl)ccc1Cl)c1cccs1,7%,-20%,-10%,5%,13µM*,8%
CCC1CC=CC2C1C(=O)N(Cc1ccccc1)C2c1ccoc1 (stereo unspecified),-4%,-11%,-1%,·,·,-12%
Cc1ccc(S(=O)(=O)Nc2cc(C)c(O)cc2C)cc1,0%,-7%,-11%,2%,-26%,i
CCOC(=O)c1ccc(NC(=S)N2CCSC2c2ccc(OC)cc2)cc1 (stereo unspecified),5%,-4%,5%,i,2%,-16%
C[C@@H]1[C@H](c2ccccc2)OCCS(=O)(=O)N1Cc1cccc(Cl)c1,·,·,-3%,·,·,·
O=C(Nc1cc(S(=O)(=O)N2CCOCC2)ccc1N1CCCC1)c1ccc2c(c1)S(=O)(=O)c1ccccc1C2=O,0%,-3%,-5%,4%,7.9µM*,i
Cc1cccc(C(=O)NC2C(=O)NNC2c2ccc(Cl)cc2)c1 (stereo unspecified),-3%,-1%,-14%,i,7.9µM*,-4%
C=CCN1C(=O)/C(=C/C=C2/N(CC)c3ccc(S(=O)(=O)N(C)C)cc3N2CC)SC1=S,?,10µM*,?,-16%,-27%,4µM*
